{
  "source": "PubChem BioAssay AID449762",
  "about": "(Southern Research Specialized Biocontainment Screening …, 2010)",
  "note": "About 1,900 (0.58%) of roughly 330,000 compounds were called active. Roughly 4% stayed inconclusive and do not appear here. Only a sample is shown. Potency and affinity values are given separately. Values without a mark were called inactive. Rule as the data show it: inconclusive = inhibition above about 70% without an active follow-up result; inactive = below that.",
  "data": [
    {"assay": "M. tuberculosis growth inhibition, HTS (AID 449762);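 also: bacterial growth assessed after seven days of incubation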", "details": "M. tuberculosis H37Rv growth inhibition, 7H9 media; at 25 µM; active compounds read high", "units": {"inhibition": "%"}, "values": [
      {"smiles": "Cc1ccc(C(C(=O)Nc2ccc3c(c2)OCO3)N(C)C(=O)Cc2c[nH]c3ccccc23)cc1", "note": "(stereo not given)", "inhibition": -1.34},
      {"smiles": "C/C(=C\\C(=S)Nc1ccccc1)Nc1cccc2ccccc12", "inhibition": 64.1},
      {"smiles": "C/C(=C\\C(=S)Nc1ccccc1)Nc1ccccc1", "inhibition": 3.81},
      {"smiles": "O=C(CC1CCCCC1)NCCCN1CCOCC1", "inhibition": -0.7},
      {"smiles": "O=C(CSc1nc2[nH]c(=O)cc(O)c2s1)Nc1ccc(Br)cc1", "inhibition": -3.77},
      {"smiles": "CC(=O)N1CCc2cc(Br)cc(S(=O)(=O)NCC3CCCO3)c21", "note": "(stereo not given)", "inhibition": 0.13},
      {"smiles": "COc1cc2cc(C(=O)N(C)Cc3ccccc3)[nH]c2cc1OC", "inhibition": 6.88},
      {"smiles": "COCCCn1c(SCc2ccc(OC)cc2)nc2cc(OC)c(OC)cc2c1=N", "inhibition": -4.77},
      {"smiles": "COCCCn1c(SCc2ccccc2)nc2cc(OC)c(OC)cc2c1=N", "inhibition": -2.27},
      {"smiles": "O=C(CN1C(=O)NC2(CCCC2)C1=O)OCc1cccc(Br)c1", "inhibition": -6.4},
      {"smiles": "O=C(NC1CCSc2ccccc21)c1ccccc1Cl", "note": "(stereo not given)", "inhibition": 43.4},
      {"smiles": "O=C(NC1CCSc2ccccc21)c1ccccc1F", "note": "(stereo not given)", "inhibition": 12.7},
      {"smiles": "COc1ccc(OCc2n[nH]c(=S)n2-c2ccc(C)cc2)cc1", "inhibition": 3.01},
      {"smiles": "Cc1cc(=O)[nH]c(N/N=C/c2c(C)nn(-c3ccc(F)cc3)c2Cl)n1", "inhibition": 0.52},
      {"smiles": "Cc1ccc(-c2nc(N=Nc3ccc(O)cc3)n[nH]2)cc1", "inhibition": 4.83},
      {"smiles": "Oc1ccc(N=Nc2n[nH]c(-c3ccc(Br)cc3)n2)cc1", "inhibition": 4.79},
      {"smiles": "CCC(CO)Oc1cc(NC(=O)c2ccc(N)cc2)c2ncn(C(C)C)c2c1", "note": "(stereo not given)", "inhibition": 4.76},
      {"smiles": "CCOc1ccc(-c2[nH]ncc2-c2ccccc2)c(O)c1", "inhibition": 9.38},
      {"smiles": "COc1ccc(-c2[nH]ncc2-c2ccc(Cl)cc2)c(O)c1", "inhibition": 41.7},
      {"smiles": "O=[N+]([O-])c1ccc(COc2ccc(-c3[nH]ncc3-c3ccccc3)c(O)c2)cc1", "inhibition": -2.72},
      {"smiles": "COc1ccc(-c2cn[nH]c2-c2ccc(OCc3ccc([N+](=O)[O-])cc3)cc2O)cc1", "inhibition": 8.94},
      {"smiles": "Cc1cc(N2C(=O)C3CC=CCC3C2=O)cc(C)c1Br", "note": "(stereo not given)", "inhibition": 4.22},
      {"smiles": "CC(=NNC(=O)c1ccc(NS(=O)(=O)c2ccc(Br)cc2)cc1)c1cccnc1", "inhibition": 9.29},
      {"smiles": "CC(C)Cc1nc2sc3c(=O)[nH]cnc3c2c2c1CCCC2", "inhibition": 1.08},
      {"smiles": "CCN(CC)C(=O)CNC(=S)N(CCCN1CCOCC1)Cc1cccs1", "inhibition": 1.2},
      {"smiles": "CCc1cc(-c2[nH]ncc2-c2ccc([N+](=O)[O-])cc2)c(O)cc1OC", "inhibition": 1.64},
      {"smiles": "CCCCn1c(NC(=S)Nc2ccccc2)nc2ccccc21", "inhibition": 2.6},
      {"smiles": "CCCn1c(NC(=S)Nc2ccccc2)nc2ccccc21", "inhibition": 2.43},
      {"smiles": "CSc1nc2ccsc2c(=O)n1-c1ccccn1", "inhibition": -2.21},
      {"smiles": "CCn1c(C)nc2cc(C(=O)OCCC(F)(F)F)ccc21", "inhibition": -1.06},
      {"smiles": "CCn1c(C)nc2cc(C(=O)OC)ccc21", "inhibition": -7.44},
      {"smiles": "COc1ccccc1C(=O)NC(CCSC)C(=O)OCC(=O)N1CCCC1=O", "note": "(stereo not given)", "inhibition": -5.17},
      {"smiles": "COc1ccc(-c2c(C#Cc3ccsc3)c3cc(-c4ccc5cc[nH]c5c4)ccc3n2C)cc1", "inhibition": -6.96},
      {"smiles": "CN(C)CCN(Cc1ccccc1)C(=O)[C@H](Cc1ccccc1)N1C(=O)c2ccccc2C1=O", "inhibition": -1.93},
      {"smiles": "COc1ccc(NC(=O)CSc2nc(SC)ns2)c(OC)c1", "inhibition": 4.38},
      {"smiles": "CSc1nsc(SCC(=O)Nc2ccccc2C(N)=O)n1", "inhibition": 2.11},
      {"smiles": "O=C(O)c1cccc(N2C(=O)/C(=C/c3ccc([N+](=O)[O-])cc3)C=C2c2ccccc2)c1", "inhibition": 7.59},
      {"smiles": "O=C1/C(=C/c2ccc([N+](=O)[O-])cc2)C=C(c2ccccc2)N1c1ccccc1", "inhibition": 10.5},
      {"smiles": "COc1ccc(-n2c(SCC(=O)N3CCc4ccccc43)nnc2-c2c[nH]c3ccccc23)cc1", "inhibition": 7.85},
      {"smiles": "COc1ccccc1N(CC(=O)NC(C)(C)C)C(=O)CCC(=O)Nc1nccs1", "inhibition": -0.5},
      {"smiles": "CC1(CCc2ccccc2)NC(=O)N(CC(=O)Nc2ccc(S(N)(=O)=O)cc2)C1=O", "note": "(stereo not given)", "inhibition": 0.35},
      {"smiles": "CNC[C@@H](C)NC[C@@H](Cc1ccccc1)NCCc1ccccc1", "inhibition": 1.77},
      {"smiles": "NC[C@H](Cc1ccccc1)NCCCCC1CCCCC1", "inhibition": -8.88},
      {"smiles": "COc1cccc(NC(=O)COC(=O)c2ccccc2SCC(=O)N2CCCC2)c1", "inhibition": 5.04},
      {"smiles": "Cc1cc(=O)[nH]c(Nc2cccc(Cl)c2C)n1", "inhibition": 1.14},
      {"smiles": "O=C(NS(=O)(=O)c1ccccc1Cl)c1ccc[nH]1", "inhibition": 2.54},
      {"smiles": "CCOc1ccc(C(C)NC(=O)Cc2ccccc2)cc1OCC", "note": "(stereo not given)", "inhibition": -8.29},
      {"smiles": "OCCN1CCN(c2nc(NCc3ccco3)c3ccccc3n2)CC1", "inhibition": -0.19},
      {"smiles": "OCCNc1nc(N2CCN(Cc3ccccc3)CC2)nc2ccccc12", "inhibition": 5.92},
      {"smiles": "CCc1cccc(CC)c1NC(=O)CSc1nc2ccc(N3C(=O)C4C5C=CC(C5)C4C3=O)cc2s1", "note": "(stereo not given)", "inhibition": -11},
      {"smiles": "CCc1cccc(CC)c1NC(=O)CSc1nc2ccc(N3C(=O)C4C(C3=O)[C@H]3C=C[C@@H]4C3)cc2s1", "note": "(stereo not given in full)", "inhibition": -9.69},
      {"smiles": "COc1cc(C(=O)Nc2cccc(S(=O)(=O)NCc3ccco3)c2)cc(OC)c1OC", "inhibition": 0.68},
      {"smiles": "COc1ccc(CCC(C)NC(=O)CCc2ccccc2)c(OC)c1", "note": "(stereo not given)", "inhibition": 4.05},
      {"smiles": "COc1cc(/C=N/NC(=O)c2csc3c2CCCC3)ccc1OCCN1CCOCC1", "inhibition": -0.72},
      {"smiles": "COc1cc(/C=N/NC(=O)c2cc3ccccc3cc2O)ccc1OCCN1CCCCC1", "inhibition": 9.28},
      {"smiles": "COc1ccccc1CNC(=O)CN1CCN(S(=O)(=O)c2cccs2)CC1", "inhibition": -5.5},
      {"smiles": "CSCCC(NS(=O)(=O)c1ccc(Cl)cc1)C(=O)OCC(=O)NC1CCCCC1", "note": "(stereo not given)", "inhibition": 1.43},
      {"smiles": "COc1ccc(NC2=NC(C)(C)CS2)cc1", "inhibition": -0.92},
      {"smiles": "Cc1ccc(C(=O)CNc2ccc(Br)cc2)cc1", "inhibition": 2.6},
      {"smiles": "Cc1ccc(C(=O)CCNc2ccc(Br)cc2)o1", "inhibition": -5.24},
      {"smiles": "CC12CCC(C(=O)Nc3cccc4ccccc34)(C1Br)C2(C)C", "note": "(stereo not given)", "inhibition": 5.17},
      {"smiles": "CCCCOc1ccc(-c2nc(SCC(N)=O)n[nH]2)cc1", "inhibition": 48.6},
      {"smiles": "CCOc1ccc(-c2cnc(SCC(N)=O)nc2N)cc1", "inhibition": 62.7},
      {"smiles": "CCC1(c2ccc(F)cc2)NC(=O)N(CC(=O)N2c3ccccc3NC(=O)C2(C)C)C1=O", "note": "(stereo not given)", "inhibition": 1.45},
      {"smiles": "CCOc1ccc(-n2c(Cc3ccccc3)nnc2SCc2c(C)noc2C)cc1", "inhibition": -5.75},
      {"smiles": "COc1cc(-c2nc3ccc4ccccc4c3c3c2CCC3)ccc1O", "inhibition": -4},
      {"smiles": "Oc1ccc(-c2nc3ccc4ccccc4c3c3c2CCC3)cc1O", "inhibition": -2.27},
      {"smiles": "Cc1ccccc1NC(=O)CN1C(=O)NC2(CCc3ccccc32)C1=O", "note": "(stereo not given)", "inhibition": 8.44},
      {"smiles": "Oc1ccc(Nc2ccnc3cc(Cl)ccc23)cc1", "inhibition": 7.94},
      {"smiles": "CC/C(=N\\Nc1ccnc2cc(Cl)ccc12)c1ccc(O)cc1", "inhibition": 9.75},
      {"smiles": "C/C(=N/Nc1ccnc2cc(Cl)ccc12)c1ccc(N)cc1", "inhibition": -2.9},
      {"smiles": "Clc1ccc2c(NNc3ccccc3Cl)ccnc2c1", "inhibition": 64.1},
      {"smiles": "COc1ccc(OC2C(=O)N(Cc3ccc(F)cc3)C2c2cc(OC)c(OC)c(OC)c2)cc1", "note": "(stereo not given)", "inhibition": 20.5},
      {"smiles": "COc1ccc(S(=O)(=O)Cc2ccc(C(=O)NC3CCC(C)CC3)o2)cc1", "note": "(stereo not given)", "inhibition": 1.75},
      {"smiles": "Cc1ccc(C(=O)CSc2nnc3n2CCCCC3)s1", "inhibition": -7.99},
      {"smiles": "COCCCNC(=O)Nc1ccc2c(c1)N(C)C(=O)CS2", "inhibition": 1.24},
      {"smiles": "O=C(CN(CCc1ccccc1)C(=O)CNS(=O)(=O)c1ccc(F)cc1)NCc1ccco1", "inhibition": 1.92},
      {"smiles": "CCCCN1CCNC[C@@H]1c1ccccc1", "inhibition": -9.81},
      {"smiles": "CCOC1OC(=O)C(Cl)=C1Nc1ccc(C)cc1C", "note": "(stereo not given)", "inhibition": 9.67},
      {"smiles": "CCOC1OC(=O)C(Cl)=C1Nc1cc(C)ccc1C", "note": "(stereo not given)", "inhibition": -3.33},
      {"smiles": "Cc1ccc(NC(=O)C2CCN(C(=O)[C@@H]3Cc4ccccc4CN3)CC2)cc1", "inhibition": 9.95},
      {"smiles": "O=C(COC(=O)c1cc2ccccc2oc1=O)Nc1cccc(S(=O)(=O)N2CCCCCC2)c1", "inhibition": -4.32},
      {"smiles": "CCOC(=O)Cc1csc(NC(=O)CSc2nnnn2-c2ccc(F)cc2)n1", "inhibition": -5.86},
      {"smiles": "CCc1nnc(NC(=O)CN2C(=O)NC3(CC(C)CC(C)(C)C3)C2=O)s1", "note": "(stereo not given)", "inhibition": -0.6},
      {"smiles": "CCOC(=O)c1sc(NC(=O)CN2C(=O)NC3(CC(C)CC(C)(C)C3)C2=O)c(C(=O)OCC)c1C", "note": "(stereo not given)", "inhibition": 5.68},
      {"smiles": "CSCC[C@H](NC(=O)c1cccc(S(=O)(=O)N2CCN(C)CC2)c1)c1nc2ccccc2[nH]1", "inhibition": -7.51},
      {"smiles": "CC(C(=O)Nc1ccc2c(c1)OCCO2)n1nnc(-c2ccccc2)n1", "note": "(stereo not given)", "inhibition": 0.15},
      {"smiles": "Cc1nc(C)c(CCNC(=O)c2ccccc2Br)s1", "inhibition": -5.7},
      {"smiles": "Cc1ccc(NC(=S)N/N=C2\\CCCCC2C)cc1", "note": "(stereo not given)", "inhibition": 5.06},
      {"smiles": "S=C(Nc1ccccc1)NC1CCN(Cc2ccccc2)CC1", "inhibition": -9.83},
      {"smiles": "CC1CCCC/C1=N\\NC(=S)Nc1ccccc1", "note": "(stereo not given)", "inhibition": 0.51},
      {"smiles": "O=C(NCCc1ccccc1)C(=O)NN=C1CCCC1", "inhibition": -3.67},
      {"smiles": "O=C(CC(=O)NN=C1CCCC1)NCCc1ccccc1", "inhibition": 4.48},
      {"smiles": "S=C(NC1CCCCC1)N1CCN(Cc2ccccc2)CC1", "inhibition": -15.7},
      {"smiles": "Cc1cccc(C)c1NC(=S)NCCc1ccccn1", "inhibition": 3.14}
    ]}
  ]
}
